Here are results for 45 molecules from article PMC4336329 (PLoS ONE, 2015).

The campaign covered roughly 310,000 compounds. About 14,000 (4.5%) showed an effect of 50% or more. The effect is printed as a negative number. This excerpt belongs to a sample that is enriched for strong results.
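Note: peak tail current of the secondary pulse compared with the same well before compound.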

human ether-à-go-go-related gene (hERG) potassium channel, sequence (Q12809 whole entry, looked up): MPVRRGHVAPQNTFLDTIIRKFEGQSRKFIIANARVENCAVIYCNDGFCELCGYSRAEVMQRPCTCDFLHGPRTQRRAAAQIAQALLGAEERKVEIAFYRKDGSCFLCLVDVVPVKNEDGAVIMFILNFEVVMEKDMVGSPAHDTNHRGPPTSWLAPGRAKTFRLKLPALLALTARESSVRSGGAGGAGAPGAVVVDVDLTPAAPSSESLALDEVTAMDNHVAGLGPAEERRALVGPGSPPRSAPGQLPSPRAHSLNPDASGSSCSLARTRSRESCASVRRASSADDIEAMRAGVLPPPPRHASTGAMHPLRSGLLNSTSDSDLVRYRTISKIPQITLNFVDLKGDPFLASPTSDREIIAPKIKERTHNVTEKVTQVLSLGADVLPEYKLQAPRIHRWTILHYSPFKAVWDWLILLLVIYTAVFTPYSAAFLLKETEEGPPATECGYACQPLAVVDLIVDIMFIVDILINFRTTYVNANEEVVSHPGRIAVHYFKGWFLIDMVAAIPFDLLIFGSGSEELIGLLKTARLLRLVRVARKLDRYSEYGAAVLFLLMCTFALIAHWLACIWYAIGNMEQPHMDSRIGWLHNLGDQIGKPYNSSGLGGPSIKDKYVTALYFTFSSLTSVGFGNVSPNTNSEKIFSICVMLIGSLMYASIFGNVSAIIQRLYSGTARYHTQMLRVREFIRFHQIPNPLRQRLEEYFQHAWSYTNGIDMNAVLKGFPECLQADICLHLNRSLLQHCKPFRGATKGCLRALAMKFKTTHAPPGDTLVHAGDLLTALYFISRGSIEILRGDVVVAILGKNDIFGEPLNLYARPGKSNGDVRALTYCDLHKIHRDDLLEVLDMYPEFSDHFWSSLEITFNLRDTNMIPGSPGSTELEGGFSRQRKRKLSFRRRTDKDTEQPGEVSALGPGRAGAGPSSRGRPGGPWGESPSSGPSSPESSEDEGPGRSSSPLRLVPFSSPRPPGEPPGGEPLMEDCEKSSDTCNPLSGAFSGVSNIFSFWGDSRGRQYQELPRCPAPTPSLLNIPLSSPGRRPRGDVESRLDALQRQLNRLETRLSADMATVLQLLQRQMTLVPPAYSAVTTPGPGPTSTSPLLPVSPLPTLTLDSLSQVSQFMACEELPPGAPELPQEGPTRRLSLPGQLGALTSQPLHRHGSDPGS

This assay concerns the target human ether-à-go-go-related gene (hERG) potassium channel (human, UniProt Q12809). Put plainly: primary screen, population patch clamp on CHO cells stably expressing hERG; higher = less effect of the substance.
As for `COc1cccc(OC)c1OCCCN1CCOCC1`, the “hERG current change (%, negative = inhibition) at 10uM” value was 4.22%.
Next, `COc1ccccc1CN1CC(=O)N2CSC[C@H]2C1=O`: 10.3%; `Cl.O[C@@H](c1cc(C(F)(F)F)nc2c(C(F)(F)F)cccc12)[C@H]1CCCCN1`: 6.31%; `c1cncc(-c2nc(-c3ccc4c(c3)OCCO4)cs2)c1`: -4.72%.
The result for `CN1CCC(OC(=O)Cc2ccccc2)CC1.Cl` reads 5.22%; that for `CCCc1cc(=O)[nH]c(SCC(=O)Nc2c(C)cccc2C)n1`, 6.31%.
The result for `CCOC(=O)CC(=O)CSc1nc2nc(C)cc(C)n2n1` reads 8.34%.
As to `O=C1C(=Cc2ccco2)C(=O)c2ccccc21`, the “hERG current change (%, negative = inhibition) at 10uM” value is listed as 8.17%.
Next, `Cc1ccc(C2=NN(CCC(=O)NCc3ccc4c(c3)OCO4)C(=O)CC2)cc1`: -69.7%.
Next, `Cc1ccc(C(CNS(=O)(=O)c2ccccc2)N2CCN(C)CC2)cc1` (stereo not drawn): -53.6%; `Cn1c(SCC(=O)N2CCOCC2)nnc1-c1ccncc1`: 16.3%.
Regarding `CCOc1cc(/C=N/O)cc(Br)c1OCC(=O)NCc1ccccc1`, the “hERG current change (%, negative = inhibition) at 10uM” value is 1.7%.
Regarding `COc1ccc(CCNC(=O)CCc2nc3ccccc3[nH]2)cc1OC`, the “hERG current change (%, negative = inhibition) at 10uM” value is -7.59%.
The result for `O=C(CSc1ncccn1)Nc1ccccc1` reads 3.55%.
Regarding `COC(=O)c1ccc(N=C(c2ccccc2)c2c(O)n(C)c(=O)n(C)c2=O)cc1`, the “hERG current change (%, negative = inhibition) at 10uM” value is on record as 6.79%.
Next, `O=C(NCC(c1ccco1)N1CCc2ccccc21)c1ccccc1` (stereo not drawn): -3.78%; `CCCCNS(=O)(=O)c1ccc2nc(-c3cccs3)cc(C(=O)NCC(OC)OC)c2c1`: 9.85%.
`CCCCN1C2CCCC1CC(NC(=O)c1cccc(Cl)c1)C2` (stereo not drawn): the “hERG current change (%, negative = inhibition) at 10uM” value was -75.5%.
As to `CCn1c(SCC(=O)N2CCCCC2)nc(O)cc1=O`, the “hERG current change (%, negative = inhibition) at 10uM” value came out at -7.46%.
The result for `CC(OC(=O)c1ccc(S(=O)(=O)NCc2ccco2)cc1)C(=O)Nc1ccc(Cl)cn1` (stereo not drawn) reads -39.8%; that for `CC(C)c1ccc(NC(=O)C(c2ccc3c(c2)OCO3)N2CCN(C(=O)c3ccco3)CC2)cc1` (stereo not drawn), -25%; that for `COc1ccc(N(CC(=O)N2CCN(Cc3ccccc3)CC2)S(C)(=O)=O)cc1`, -3%.
The result for `Fc1cccc(Cl)c1CSc1ccc(-c2cccnc2)nn1` reads -68.9%; that for `O=C(COC(=O)c1ccccc1O)Nc1ccc(S(=O)(=O)N2CCCCC2)cc1`, 3.29%.
For `Cc1ccc(NCc2nnc(SCCN3CCCCC3)n2CC2CCCO2)c(C)c1` (stereo not drawn), the “hERG current change (%, negative = inhibition) at 10uM” value is reported as -58.5%.
The result for `Cn1c(C(=O)NCCCN2CCN(c3ccccc3F)CC2)cc2c(=O)n(C)c3ccccc3c21` reads -11.7%; that for `CCOC(=O)Cc1nnc(NC(=O)c2ncn[nH]2)s1`, -9.4%; that for `O=[N+]([O-])c1ccc(N2CCC(=NOCc3ccc(Cl)cc3)CC2)cc1`, -54.5%.
Next, `CCOC(=O)c1cnc2c(C)c(Cl)ccc2c1N1CCN(CC)CC1.Cl`: -29.5%; `CC(Oc1ccc2c(-c3ccccc3)cc(=O)oc2c1)C(=O)N1CCC[C@@H]1C(N)=O` (stereo partly drawn): 1.14%.
The result for `COc1cc(CN(C)CC2CCCN(CCc3ccc(F)cc3)C2)c(Cl)cc1O` (stereo not drawn) reads -30%; that for `Cc1cc(C)cc(-n2c(C)cc(/C=C3\C(=N)N4N=C(CC(C)C)SC4=NC3=O)c2C)c1`, 5.86%; that for `Cc1ccc2c(C(=O)CN3CCCCC3)c(C)[nH]c2c1`, -11.1%.
For the molecule `O=S(=O)(Nc1ccc(-n2cnnn2)cc1)c1ccc(Cl)cc1`, the “hERG current change (%, negative = inhibition) at 10uM” value is -18.2%.
The result for `COc1ccc(CCNS(=O)(=O)c2ccc(Br)s2)cc1` reads -5.73%.
The result for `Cc1cc(C)c2nc(-c3ccccn3)cc(C(=O)Nc3cc(C)on3)c2c1` reads 10.4%; that for `O=c1[nH]c(=S)n(CCC2=CCCCC2)c(O)c1C=NCc1cccnc1`, -0.946%; that for `COc1ccccc1NC(=O)CN(Cc1ccco1)C(=O)c1ccc(Cl)nc1`, -28.4%.
The result for `COC(=O)C1=C(c2ccccc2OCc2ccccc2)C[C@@H]2CC[C@H]1N2C(=O)NCc1ccc(N(C)C)cc1` reads 10.9%; that for `CCc1cc(=O)[nH]c(SCCCF)n1`, -50.2%.
As to `Cc1ccc(S(=O)(=O)N2CCn3cccc3C2C)cc1` (stereo not drawn), the “hERG current change (%, negative = inhibition) at 10uM” value is reported as -22.7%.
For `O=S(=O)(c1ccc(Br)s1)N1CCN(c2ncccn2)CC1`, the “hERG current change (%, negative = inhibition) at 10uM” value is reported as -3.42%.
The result for `CCOc1ccc(NC(=O)CN2CCN(CC(=O)Nc3ccc4c(c3)OCO4)CC2)cc1` reads -76.1%; that for `O=C(Cn1cc(C(=O)COc2ccccc2)c2ccccc21)NCc1ccco1`, -0.105%.
The result for `O=c1c2c(-c3ccc(Cl)cc3)csc2nc2n1CCC2` reads -28.9%.
